The results in this text go back to ChEMBL document CHEMBL2218924, “A broad activity screen in support of a chemogenomic map for kinase signalling research and drug discovery” (Biochem J, 2013).

Test [1] deals with Mitogen-activated protein kinase 11 (Homo sapiens) (UniProt Q15759). Conditions: at 1 µM.
Test [2] shares this target. Conditions: at 10 µM.
Test [3] has as its target T1, Mitogen-activated protein kinase 13 (Homo sapiens) (UniProt O15264).
T1 sequence (whole entry): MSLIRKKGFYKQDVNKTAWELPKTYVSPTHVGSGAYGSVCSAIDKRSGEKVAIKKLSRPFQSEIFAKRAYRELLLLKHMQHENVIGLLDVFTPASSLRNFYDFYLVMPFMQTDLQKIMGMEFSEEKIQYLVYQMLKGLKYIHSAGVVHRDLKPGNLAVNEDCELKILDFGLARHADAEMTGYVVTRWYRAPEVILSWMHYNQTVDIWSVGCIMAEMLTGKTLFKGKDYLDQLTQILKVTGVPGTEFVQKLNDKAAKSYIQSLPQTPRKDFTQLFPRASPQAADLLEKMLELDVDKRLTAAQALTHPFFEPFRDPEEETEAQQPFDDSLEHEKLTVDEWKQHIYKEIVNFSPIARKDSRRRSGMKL
Conditions: at 1 µM.

For test [4], the target named is T1, Mitogen-activated protein kinase 13 (Homo sapiens). As to conditions: at 10 µM.
Test [5] has as its target T2, Serine/threonine-protein kinase Sgk1 (Homo sapiens) (UniProt O00141).
T2 sequence (whole entry): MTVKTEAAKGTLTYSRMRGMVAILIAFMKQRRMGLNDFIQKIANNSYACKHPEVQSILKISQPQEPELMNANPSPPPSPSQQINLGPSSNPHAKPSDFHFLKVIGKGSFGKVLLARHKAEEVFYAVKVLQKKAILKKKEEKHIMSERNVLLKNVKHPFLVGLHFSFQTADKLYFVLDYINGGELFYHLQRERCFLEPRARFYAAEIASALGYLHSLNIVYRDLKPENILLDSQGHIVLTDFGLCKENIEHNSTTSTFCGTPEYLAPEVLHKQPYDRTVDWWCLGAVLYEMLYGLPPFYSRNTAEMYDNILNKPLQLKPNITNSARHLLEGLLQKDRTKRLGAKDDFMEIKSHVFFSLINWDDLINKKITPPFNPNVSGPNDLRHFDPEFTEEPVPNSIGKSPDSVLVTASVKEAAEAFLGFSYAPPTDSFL
Conditions: at 1 µM.

Test [6] concerns the target T2, Serine/threonine-protein kinase Sgk1 (Homo sapiens). Conditions: at 10 µM.
Test [7] addresses T3, Serine/threonine-protein kinase Sgk2 (Homo sapiens) (UniProt Q9HBY8).
T3 sequence (whole entry): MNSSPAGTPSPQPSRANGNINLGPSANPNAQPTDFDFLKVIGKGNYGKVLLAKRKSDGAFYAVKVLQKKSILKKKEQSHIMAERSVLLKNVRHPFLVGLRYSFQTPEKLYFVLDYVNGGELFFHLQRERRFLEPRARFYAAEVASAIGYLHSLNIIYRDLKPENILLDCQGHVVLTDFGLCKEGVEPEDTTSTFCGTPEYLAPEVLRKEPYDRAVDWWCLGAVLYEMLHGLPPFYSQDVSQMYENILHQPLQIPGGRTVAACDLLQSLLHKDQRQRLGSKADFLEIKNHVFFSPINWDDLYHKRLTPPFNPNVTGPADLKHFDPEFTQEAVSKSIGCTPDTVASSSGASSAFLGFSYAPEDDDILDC
Conditions: at 1 µM.

Test [8] deals with T3, Serine/threonine-protein kinase Sgk2 (Homo sapiens). Conditions: at 10 µM.
Test [9] concerns the target T4, Serine/threonine-protein kinase Sgk3 (Homo sapiens) (UniProt Q96BR1).
T4 sequence (whole entry): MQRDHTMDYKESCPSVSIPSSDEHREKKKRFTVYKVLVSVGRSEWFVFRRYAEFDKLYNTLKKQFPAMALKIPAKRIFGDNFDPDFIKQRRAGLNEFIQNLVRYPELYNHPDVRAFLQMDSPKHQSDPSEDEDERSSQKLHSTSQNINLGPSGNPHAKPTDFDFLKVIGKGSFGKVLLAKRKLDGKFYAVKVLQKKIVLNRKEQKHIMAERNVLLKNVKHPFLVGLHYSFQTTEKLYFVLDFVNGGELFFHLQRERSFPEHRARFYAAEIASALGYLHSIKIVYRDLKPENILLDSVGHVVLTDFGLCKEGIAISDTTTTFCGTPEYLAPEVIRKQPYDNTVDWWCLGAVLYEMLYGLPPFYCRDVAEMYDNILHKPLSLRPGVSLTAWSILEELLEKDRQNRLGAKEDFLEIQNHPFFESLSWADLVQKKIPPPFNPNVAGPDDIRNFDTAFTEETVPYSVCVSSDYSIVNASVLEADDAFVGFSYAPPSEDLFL
As to conditions: at 10 µM.

Test [10] addresses Serine/threonine-protein kinase SIK1 (Homo sapiens) (UniProt P57059). As to conditions: at 1 µM.
Test [11] shares this target. Conditions: at 10 µM.
The target in test [12] is SRSF protein kinase 1 (Homo sapiens) (UniProt Q96SB4). Conditions: at 1 µM.
Test [13] has the same target. Conditions: at 10 µM.
Test [14] deals with SRSF protein kinase 2 (Homo sapiens) (UniProt P78362). Conditions: at 1 µM.
Test [15] has the same target. Conditions: at 10 µM.
Test [16] concerns the target Serine/threonine-protein kinase 33 (Homo sapiens) (UniProt Q9BYT3). As to conditions: at 1 µM.
Test [17] has the same target. Conditions: at 10 µM.
In test [18] the target is Serine/threonine-protein kinase PLK2 (Homo sapiens) (UniProt Q9NYY3). As to conditions: at 1 µM.
For test [19] the target is unchanged. Conditions: at 10 µM.
Test [20] deals with Tyrosine-protein kinase SYK (Homo sapiens) (UniProt P43405). Conditions: at 1 µM.

Serine/threonine-protein kinase 33 (Homo sapiens), sequence (Q9BYT3 whole entry, looked up): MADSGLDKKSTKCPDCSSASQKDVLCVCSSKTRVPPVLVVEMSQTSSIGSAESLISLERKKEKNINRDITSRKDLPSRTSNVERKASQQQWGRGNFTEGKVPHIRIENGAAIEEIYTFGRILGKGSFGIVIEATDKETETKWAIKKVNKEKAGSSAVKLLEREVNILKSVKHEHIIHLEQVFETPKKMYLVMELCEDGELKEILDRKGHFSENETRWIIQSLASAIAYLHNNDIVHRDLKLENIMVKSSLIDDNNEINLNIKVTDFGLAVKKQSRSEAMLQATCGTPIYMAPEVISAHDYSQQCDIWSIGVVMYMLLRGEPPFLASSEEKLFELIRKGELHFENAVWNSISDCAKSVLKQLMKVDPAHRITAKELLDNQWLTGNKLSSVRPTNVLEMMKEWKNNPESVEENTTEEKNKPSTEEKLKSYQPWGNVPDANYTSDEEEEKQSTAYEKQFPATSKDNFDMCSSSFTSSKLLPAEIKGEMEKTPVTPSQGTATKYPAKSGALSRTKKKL
SRSF protein kinase 2 (Homo sapiens), sequence (P78362 whole entry, looked up): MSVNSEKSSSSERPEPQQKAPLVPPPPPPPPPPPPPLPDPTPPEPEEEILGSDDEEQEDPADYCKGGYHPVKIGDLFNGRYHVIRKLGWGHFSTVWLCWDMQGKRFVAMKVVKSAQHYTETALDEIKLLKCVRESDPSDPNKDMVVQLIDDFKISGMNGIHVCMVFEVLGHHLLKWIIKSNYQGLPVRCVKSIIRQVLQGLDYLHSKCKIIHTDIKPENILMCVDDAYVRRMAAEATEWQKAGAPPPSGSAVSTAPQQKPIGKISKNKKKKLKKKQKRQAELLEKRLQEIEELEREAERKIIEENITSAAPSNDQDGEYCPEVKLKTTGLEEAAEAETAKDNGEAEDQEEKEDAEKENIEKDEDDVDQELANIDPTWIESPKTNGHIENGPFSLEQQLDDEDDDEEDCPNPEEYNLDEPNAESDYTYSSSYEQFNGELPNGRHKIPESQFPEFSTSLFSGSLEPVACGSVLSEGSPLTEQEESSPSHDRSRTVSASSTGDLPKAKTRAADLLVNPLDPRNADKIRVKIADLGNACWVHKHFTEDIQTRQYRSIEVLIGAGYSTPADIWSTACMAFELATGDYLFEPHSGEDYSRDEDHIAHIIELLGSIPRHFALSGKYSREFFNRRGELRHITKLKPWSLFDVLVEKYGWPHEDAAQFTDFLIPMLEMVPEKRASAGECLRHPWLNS
Mitogen-activated protein kinase 11 (Homo sapiens), sequence (Q15759 whole entry): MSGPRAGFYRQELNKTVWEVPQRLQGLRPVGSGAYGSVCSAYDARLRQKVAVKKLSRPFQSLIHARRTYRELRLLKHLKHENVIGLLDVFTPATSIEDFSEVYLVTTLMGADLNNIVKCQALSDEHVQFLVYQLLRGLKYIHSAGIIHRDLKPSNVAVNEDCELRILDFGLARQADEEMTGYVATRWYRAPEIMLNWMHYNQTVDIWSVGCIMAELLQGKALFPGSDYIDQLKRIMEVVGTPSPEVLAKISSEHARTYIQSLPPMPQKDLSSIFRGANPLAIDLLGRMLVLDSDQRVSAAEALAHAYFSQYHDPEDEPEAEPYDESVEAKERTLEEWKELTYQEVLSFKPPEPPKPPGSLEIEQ
Serine/threonine-protein kinase SIK1 (Homo sapiens), sequence (P57059 whole entry): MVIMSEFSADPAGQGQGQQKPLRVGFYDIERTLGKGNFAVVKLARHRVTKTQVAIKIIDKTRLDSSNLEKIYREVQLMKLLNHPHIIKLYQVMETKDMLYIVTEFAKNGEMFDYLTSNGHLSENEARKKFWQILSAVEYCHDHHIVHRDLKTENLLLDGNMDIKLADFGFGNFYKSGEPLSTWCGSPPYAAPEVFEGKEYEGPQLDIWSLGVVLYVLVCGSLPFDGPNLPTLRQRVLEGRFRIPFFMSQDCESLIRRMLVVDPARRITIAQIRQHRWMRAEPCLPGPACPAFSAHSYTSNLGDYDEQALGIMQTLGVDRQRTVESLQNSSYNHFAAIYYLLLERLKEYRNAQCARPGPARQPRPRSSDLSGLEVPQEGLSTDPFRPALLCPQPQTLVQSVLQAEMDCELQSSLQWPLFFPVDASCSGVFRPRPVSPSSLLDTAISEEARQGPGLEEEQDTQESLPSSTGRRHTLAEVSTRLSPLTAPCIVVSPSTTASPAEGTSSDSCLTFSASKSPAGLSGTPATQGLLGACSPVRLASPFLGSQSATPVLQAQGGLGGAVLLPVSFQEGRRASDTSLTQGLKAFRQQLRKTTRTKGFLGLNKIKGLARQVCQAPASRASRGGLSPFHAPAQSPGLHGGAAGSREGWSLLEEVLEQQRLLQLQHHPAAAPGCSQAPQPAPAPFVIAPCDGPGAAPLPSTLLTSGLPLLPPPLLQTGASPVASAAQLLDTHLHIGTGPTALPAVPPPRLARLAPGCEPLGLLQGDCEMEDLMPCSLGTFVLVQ
SRSF protein kinase 1 (Homo sapiens), sequence (Q96SB4 whole entry): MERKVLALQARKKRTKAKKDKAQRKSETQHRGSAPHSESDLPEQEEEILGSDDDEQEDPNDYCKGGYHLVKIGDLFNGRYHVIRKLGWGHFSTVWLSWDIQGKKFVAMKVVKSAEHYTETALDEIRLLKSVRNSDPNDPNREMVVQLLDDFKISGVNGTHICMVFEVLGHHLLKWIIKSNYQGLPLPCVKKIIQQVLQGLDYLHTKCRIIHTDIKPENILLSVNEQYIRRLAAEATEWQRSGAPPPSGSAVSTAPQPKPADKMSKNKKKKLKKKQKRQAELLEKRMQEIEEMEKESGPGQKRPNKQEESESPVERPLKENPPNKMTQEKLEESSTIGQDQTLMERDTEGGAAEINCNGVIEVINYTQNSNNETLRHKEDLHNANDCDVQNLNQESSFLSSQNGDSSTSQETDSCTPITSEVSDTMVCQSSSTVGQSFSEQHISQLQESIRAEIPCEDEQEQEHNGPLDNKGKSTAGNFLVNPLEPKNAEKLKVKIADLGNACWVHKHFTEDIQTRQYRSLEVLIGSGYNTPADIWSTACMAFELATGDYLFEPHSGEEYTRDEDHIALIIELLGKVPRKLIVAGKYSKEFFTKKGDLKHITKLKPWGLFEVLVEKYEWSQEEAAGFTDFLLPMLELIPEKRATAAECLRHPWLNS
Serine/threonine-protein kinase PLK2 (Homo sapiens), sequence (Q9NYY3 whole entry, looked up): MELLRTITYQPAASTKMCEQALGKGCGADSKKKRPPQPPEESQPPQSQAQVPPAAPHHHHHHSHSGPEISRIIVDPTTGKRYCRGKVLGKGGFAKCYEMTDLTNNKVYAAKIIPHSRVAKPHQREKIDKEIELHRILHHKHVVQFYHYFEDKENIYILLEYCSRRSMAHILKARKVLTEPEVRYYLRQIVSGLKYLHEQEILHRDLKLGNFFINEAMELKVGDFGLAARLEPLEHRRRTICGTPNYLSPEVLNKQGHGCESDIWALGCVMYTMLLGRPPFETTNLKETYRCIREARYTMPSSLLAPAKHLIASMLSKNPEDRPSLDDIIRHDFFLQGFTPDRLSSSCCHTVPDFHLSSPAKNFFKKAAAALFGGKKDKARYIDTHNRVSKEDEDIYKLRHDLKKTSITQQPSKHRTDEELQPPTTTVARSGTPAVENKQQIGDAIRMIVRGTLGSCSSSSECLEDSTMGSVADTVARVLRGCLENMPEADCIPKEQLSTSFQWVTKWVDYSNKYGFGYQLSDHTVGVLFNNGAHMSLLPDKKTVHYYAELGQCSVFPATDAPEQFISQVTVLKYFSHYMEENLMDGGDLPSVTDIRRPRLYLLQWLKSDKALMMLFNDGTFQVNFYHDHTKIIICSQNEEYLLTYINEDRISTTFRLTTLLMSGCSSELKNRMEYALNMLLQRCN

On to `O=C(O)c1ccc2c3c1cccc3c(=O)n1c3ccccc3nc21`, for which the residual activity in [1] was 116%; in [2], 48%; in test [3], 119%; in [4], 100%; in [5], 91%; in test [6], 103%. Besides, the residual activity is 116% in test [7]; 85% in test [8]; 83% in test [9]; 106% in test [10]; 83% in test [11]; 78% in test [12]. The residual activity in test [13] was found to be 21%; in [14], 91%; in test [15] it was 33%; in [16], 99%; in test [17] it was 59%; in test [18], 100%. Moreover, the residual activity in [19] is 94%; in [20], 100%.
`COc1cccc(-c2cc(=O)c3ccccc3o2)c1N`: the residual activity in [1] was found to be 101%; in test [2], 92%; in [3], 99%; in test [4], 96%; in test [5], 79%; in [6] it was 120%. Besides, the residual activity in [7] worked out at 89%; in test [8], 95%; in test [9], 86%; in test [10], 140%; in test [11] it was 124%; in test [12] it was 104%. Further, the residual activity in [13] was determined as 109%; in [14] it was 104%; in test [15], 88%; in [16] it was 100%; in test [17] it was 97%; in test [18], 108%. In addition, the residual activity in [19] and in [20] was 104% each time.
With `CO[C@H]1[C@@H](OC)C[C@H](C)[C@@H](OC)C2=CC(=O)C=C(NC(=O)/C(C)=C/C=C/[C@H](OC)[C@@H](OC(N)=O)/C(C)=C/[C@@H]1C)C2=O`, the residual activity in test [1] came out at 98%; in test [2], 102%; in test [3], 89%; in test [4] it was 96%; in [5], 98%; in test [6] it was 78%. Besides, the residual activity in test [7] worked out at 97%; in [8], 76%; in test [9], 93%; in test [10], 82%; in [11] it was 54%; in test [12] it was 104%. Also, the residual activity in test [13] came out at 102%; in test [14], 104%; in [15], 91%; in test [16] it was 98%; in test [17] it was 98%; in [18] it was 100%. The residual activity turned out to be 91% in [19] and 110% in test [20].
For `COc1ccc(C(=O)Nc2sc3c(c2C(N)=O)CCCC3)cc1OC`, the residual activity in [1] was found to be 96%; in test [2], 105%; in [3], 100%; in [4] it was 91%; in test [5], 85%; in test [6] it was 109%. In addition, the residual activity in test [7] is 99%; in test [8] it was 52%; in [9], 90%; in test [10], 91%; in test [11] it was 91%; in test [12], 84%. Also, the residual activity in test [13] was 95%; in [14] it was 89%; in test [15] it was 89%; in [16] it was 91%; in test [17] it was 97%; in test [18], 98%. Also, the residual activity was 97% in test [19] and 126% in [20].
For the molecule `O=C(Nc1cccc(Nc2nccc(Nc3cccc(C(F)(F)F)c3)n2)c1)C1CC1`, the residual activity turned out to be 103% in test [1]; 88% in test [2]; 107% in [3]; 95% in test [4]; 84% in test [5]; 66% in [6]. The residual activity in test [7] turned out to be 108%; in test [8], 89%; in [9] it was 78%; in test [10], 58%; in test [11], 50%; in test [12], 107%. Also, the residual activity in test [13] came to 87%; in test [14], 96%; in [15] it was 90%; in test [16] it was 102%; in test [17], 89%; in [18] it was 102%. Besides, the results for the residual activity in test [19] and in test [20] were 73% and 79%, respectively.
For `O=c1c2ccccc2[nH]c(=S)n1CCN1CCC(=C(c2ccc(F)cc2)c2ccc(F)cc2)CC1`, the residual activity is 103% in test [1]; 102% in test [2]; 102% in [3]; 89% in [4]; 92% in test [5]; 43% in test [6]. The residual activity in test [7] came out at 90%; in test [8] it was 88%; in [9] it was 72%; in test [10], 95%; in test [11], 80%; in [12] it was 81%. In addition, the residual activity in test [13] is 81%; in [14], 108%; in [15], 97%; in [16] it was 103%; in test [17], 99%; in [18], 113%. The residual activity in test [19] was 101%; in test [20], 125%.
With `Cc1ccc(NC2=CC(=O)c3sc(C)nc3C2=O)cc1`, the residual activity was determined as 102% in test [1]; 100% in test [2]; 98% in [3]; 96% in test [4]; 87% in [5]; 92% in test [6]. In addition, the residual activity in test [7] worked out at 103%; in test [8], 82%; in [9], 83%; in test [10], 109%; in test [11], 91%; in test [12], 97%. In addition, the residual activity in [13] turned out to be 96%; in test [14] it was 98%; in test [15], 87%; in [16], 88%; in [17] it was 92%; in [18], 95%. Further, the figures for the residual activity in test [19] and in test [20] were 93% and 99%, respectively.
